The supplement of paper PMC8728848
The sample as a whole holds a higher share of the strongest signals than the screen did.

How the values were obtained:
Test in all cases: glycan array binding signal (z-score within array); higher = stronger binding
Conditions in all cases: glycan notation: IUPAC condensed, linker removed
[1] = biological target: Fuc(a1-2)Gal(b1-3)GlcNAc(b1-2)Man(a1-3)[Fuc(a1-2)Gal(b1-3)GlcNAc(b1-2)Man(a1-6)]Man(b1-4)GlcNAc(b1-4)[Fuc(a1-6)]GlcNAc
Method in brief: (§1)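 Glycan array data were curated from 3228 arrays in the Consortium for Functional Glycomics database and kept only where the protein sequence was available. Glycan names were converted to IUPAC-condensed notation, and columns mapping to the same glycan were averaged. The binding signal is a within-array Z-score, averaged across arrays of the same protein sequence at different concentrations or buffers and across linkers. Negative Z-scores can be read as non-binding.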

[2] = biological target: Fuc(a1-2)Gal(b1-4)GlcNAc(b1-3)Gal(b1-4)GlcNAc(b1-2)Man(a1-3)[Fuc(a1-2)Gal(b1-4)GlcNAc(b1-3)Gal(b1-4)GlcNAc(b1-2)Man(a1-6)]Man(b1-4)GlcNAc(b1-4)GlcNAc
Method in brief: as §1

[3] = biological target: Fuc(a1-2)[Gal(a1-3)]Gal(b1-3)GlcNAc(b1-6)GalNAc
Method in brief: as §1

[4] = biological target: Fuc(a1-2)[Gal(a1-3)]Gal(b1-4)GlcNAc(b1-6)GalNAc
Method in brief: as §1

[5] = biological target: Fuc(a1-2)[GalNAc(a1-3)]Gal(b1-4)GlcNAc(b1-2)Man
Method in brief: as §1

[6] = biological target: Fuc(a1-2)[GalNAc(a1-3)]Gal(b1-4)GlcNAc(b1-6)GalNAc
Method in brief: as §1

[7] = biological target: Fuc(a1-2)[GalNAc(b1-3)]Gal
Method in brief: as §1

Gal(a1-3)Gal = biological target: Gal(a1-3)Gal
Method in brief: as §1

[8] = biological target: Gal(a1-3)Gal(b1-4)GlcNAc(b1-6)GalNAc
Method in brief: as §1

[9] = biological target: Gal(a1-3)Gal(b1-4)[Fuc(a1-3)]GlcNAc(b1-2)Man(a1-3)[Gal(a1-3)Gal(b1-4)[Fuc(a1-3)]GlcNAc(b1-2)Man(a1-6)]Man(b1-4)GlcNAc(b1-4)GlcNAc
Method in brief: as §1

Gal(a1-3)GalNAc = biological target: Gal(a1-3)GalNAc
Method in brief: as §1

[10] = biological target: Gal(a1-3)[Gal(a1-4)]Gal(b1-4)GlcNAc
Method in brief: as §1

Gal(a1-4)Gal(b1-4)Glc = biological target: Gal(a1-4)Gal(b1-4)Glc
Method in brief: as §1

[11] = biological target: Gal(b1-3)GlcNAc(b1-2)Man(a1-3)[Gal(b1-3)GlcNAc(b1-2)Man(a1-6)]Man(b1-4)GlcNAc(b1-4)[Fuc(a1-6)]GlcNAc
Method in brief: as §1

[12] = biological target: Gal(b1-3)GlcNAc(b1-6)Gal(b1-4)GlcNAc
Method in brief: as §1

[13] = biological target: Gal(b1-3)GlcNAc(b1-6)GalNAc
Method in brief: as §1

[14] = biological target: Gal(b1-3)[Fuc(a1-4)]GlcNAc(b1-3)Gal(b1-3)[Fuc(a1-4)]GlcNAc
Method in brief: as §1

[15] = biological target: Gal(b1-3)[Neu5Ac(a2-6)]GlcNAc(b1-4)Gal(b1-4)Glc
Method in brief: as §1

[16] = biological target: Gal(b1-4)GlcNAc(b1-2)Man(a1-3)[Gal(b1-4)GlcNAc(b1-2)Man(a1-6)][Gal(b1-4)GlcNAc(b1-4)]Man(b1-4)GlcNAc(b1-4)[Fuc(a1-6)]GlcNAc
Method in brief: as §1

[17] = biological target: Gal(b1-4)GlcNAc(b1-3)Gal(b1-4)GlcNAc(b1-2)[Gal(b1-4)GlcNAc(b1-3)Gal(b1-4)GlcNAc(b1-6)]Man(a1-6)[Gal(b1-4)GlcNAc(b1-3)Gal(b1-4)GlcNAc(b1-2)Man(a1-3)]Man(b1-4)GlcNAc(b1-4)[Fuc(a1-6)]GlcNAc
Method in brief: as §1

[18] = biological target: Gal(b1-4)GlcNAc(b1-3)Gal(b1-4)GlcNAc(b1-3)Gal(b1-4)GlcNAc(b1-2)[Gal(b1-4)GlcNAc(b1-3)Gal(b1-4)GlcNAc(b1-3)Gal(b1-4)GlcNAc(b1-6)]Man(a1-6)[Gal(b1-4)GlcNAc(b1-3)Gal(b1-4)GlcNAc(b1-3)Gal(b1-4)GlcNAc(b1-2)Man(a1-3)]Man(b1-4)GlcNAc(b1-4)[Fuc(a1-6)]GlcNAc
Method in brief: as §1

[19] = biological target: Gal(b1-4)GlcNAc(b1-3)Gal(b1-4)GlcNAc(b1-3)Gal(b1-4)GlcNAc(b1-3)Gal(b1-4)GlcNAc(b1-2)[Gal(b1-4)GlcNAc(b1-3)Gal(b1-4)GlcNAc(b1-3)Gal(b1-4)GlcNAc(b1-3)Gal(b1-4)GlcNAc(b1-6)]Man(a1-6)[Gal(b1-4)GlcNAc(b1-3)Gal(b1-4)GlcNAc(b1-3)Gal(b1-4)GlcNAc(b1-3)Gal(b1-4)GlcNAc(b1-2)Man(a1-3)]Man(b1-4)GlcNAc(b1-4)[Fuc(a1-6)]GlcNAc
Method in brief: as §1

[20] = biological target: Gal(b1-4)GlcNAc(b1-3)Gal(b1-4)GlcNAc(b1-3)Gal(b1-4)GlcNAc(b1-3)Gal(b1-4)GlcNAc(b1-3)Gal(b1-4)GlcNAc(b1-3)Gal(b1-4)GlcNAc(b1-2)Man(a1-3)[Gal(b1-4)GlcNAc(b1-3)Gal(b1-4)GlcNAc(b1-3)Gal(b1-4)GlcNAc(b1-3)Gal(b1-4)GlcNAc(b1-3)Gal(b1-4)GlcNAc(b1-3)Gal(b1-4)GlcNAc(b1-2)Man(a1-6)]Man(b1-4)GlcNAc(b1-4)GlcNAc
Method in brief: as §1

[21] = biological target: Gal(b1-4)GlcNAc(b1-6)[Gal(b1-4)GlcNAc(b1-3)]GalNAc
Method in brief: as §1

Gal3S(b1-3)GalNAc = biological target: Gal3S(b1-3)GalNAc
Method in brief: as §1

[22] = biological target: Gal3S(b1-4)[Fuc(a1-3)]GlcNAc6S
Method in brief: as §1

GalNAc(b1-3)Gal = biological target: GalNAc(b1-3)Gal
Method in brief: as §1

B1: DC-ASGPR L+GEE (Homo sapiens) (protein)
chain: MTRTYENFQYLENKVKVQGFKNGPLPLQSLLQRLRSGPCHLLLSLGLGLLLLVIICVVGFQNSKFQRDLVTLRTDFSNFTSNTVAEIQALTSQGSSLEETIASLKAEVEGFKQERQAGVSELQEHTTQKAHLGHCPHCPSVCVPVHSEMLLRVQQLVQDLKKLTCQVATLNNNGEEASTEGTCCPVNWVEHQDSCYWFSHSGMSWAEAEKYCQLKNAHLVVINSREEQNFVQKYLGSAYTWMGLSDPEGAWKWVDGTDYATGFQNWKPGQPDDWQGHGLGGGEDCAHFHPDGRWNDDVCQRPYHWVCEAGLGQTSQESH
[1]
  glycan array binding signal (z-score): -0.314
[2]
  glycan array binding signal (z-score): 0.538
[3]
  glycan array binding signal (z-score): 2.67
[4]
  glycan array binding signal (z-score): -0.492
[5]
  glycan array binding signal (z-score): 0.54
[6]
  glycan array binding signal (z-score): 3.41
[7]
  glycan array binding signal (z-score): 3.61
Gal(a1-3)Gal
  glycan array binding signal (z-score): 0.243
[8]
  glycan array binding signal (z-score): 3.21
[9]
  glycan array binding signal (z-score): 0.091
Gal(a1-3)GalNAc
  glycan array binding signal (z-score): -0.254
[10]
  glycan array binding signal (z-score): -0.371
Gal(a1-4)Gal(b1-4)Glc
  glycan array binding signal (z-score): -0.702
[11]
  glycan array binding signal (z-score): -0.527
[12]
  glycan array binding signal (z-score): -0.073
[13]
  glycan array binding signal (z-score): 3.3
[14]
  glycan array binding signal (z-score): -0.093
[15]
  glycan array binding signal (z-score): -0.382
[16]
  glycan array binding signal (z-score): -0.406
[17]
  glycan array binding signal (z-score): -0.323
[18]
  glycan array binding signal (z-score): 0.024
[19]
  glycan array binding signal (z-score): 2.52
[20]
  glycan array binding signal (z-score): 0.991
[21]
  glycan array binding signal (z-score): -0.432
Gal3S(b1-3)GalNAc
  glycan array binding signal (z-score): 0.442
[22]
  glycan array binding signal (z-score): 0.135
GalNAc(b1-3)Gal
  glycan array binding signal (z-score): 3.04
